Measured values reported in PubChem BioAssay (Tox21).
Records with an inconclusive call do not appear. Calls of active or inactive are those of the source. Calls follow the shape of the dose curve; as a rule, active = well fitted cell-killing curve with a large enough effect in the repeat runs; inconclusive = weak or mixed curves, or effect the other way; inactive = no such curve, though single readings can be large or run the other way.

Assay: Caspase-3/7 induction in CHO-K1 cells by small molecules, qHTS cell viability counter screen (AID 1346979); also: nearly all actives have a fitted effect of over 35% in size
Conditions: CellTiter-Fluor fluorescence, 17 h; series mostly up to 92.4 µM; activity change, negative = cytotoxicity: at the top concentration
Excerpt: National Center for Advancing Translational Sciences [NCATS]
NIH Chemical Genomics Center [NCGC]
U.S. Environmental Protection Agency [EPA]
National Institutes of Environmental Health Sciences [NIEHS]
National Toxicology Program [NTP]
U.S. Food and Drug Administration [FDA]
Apoptosis is a process of programmed cell death and plays a central role in the development of multicellular organisms. It is a highly regulated process and induces cell death by activating caspases, which are the members of cysteine aspartic acid-specific protease (caspase) family. Caspases involved in apoptosis are classified by their mechanism of action as initiator caspases (caspase-2, -8, -9 and -10) and executioner caspases (caspase-3, -6, and -7). Inhibition of apoptosis results in number of cancers, autoimmune diseases, inflammatory diseases and viral infection. To identify small molecule compounds that induce apoptosis, a homogeneous, luminescent Caspase-Glo 3/7 assay was used. Wild type CHO-K1 cells were used to screen Tox21 libraries for identifying caspase-3/7 activity inducers. Also cytotoxicity of the compounds was tested in parallel by measuring the cell viability using CellTiter-Fluor assay system in the same wells.
Tox21 Assay Protocol Summary:
CHO-K1 cells were dispensed at 1,500 per well in 5uL of culture medium into white solid bottom 1536-well plates (Corning Life Sciences, Corning, NY) using a Multidrop Combi (Thermo Scientific, Waltham, MA) dispenser. The assay plates were incubated at 37 C and 5% CO2 for 5hr, and then 23nL of compounds dissolved in DMSO and positive control were transferred using a Pintool station (Wako, San Diego, CA). The assay plates were incubated at 37C and 5% CO2 for 17hr. For cytotoxicity read, after 16hr incubation at 37C, 1uL CellTiter-Fluor reagent (Promega Corporation, Madison, WI) was added to each well of the assay plates using Flying Reagent Dispenser (FRD, Aurora Discovery, San Diego, CA). After 1hr incubation at 37C and 5% CO2, the fluorescence signal was quantified using a ViewLux plate reader (PerkinElmer, Shelton, CT).
% is scaled to controls: 0 for no effect and ±100 for the full control effect; potency is read from the fitted curve at half-maximal effect.

SMILES | activity change, negative = cytotoxicity | Potency
CCC(Cl)[N+](=O)[O-] (stereo not given) | 3.69% (inactive) | 
O=C(Oc1ccc(Br)cc1)N1CCN2CCC1CC2 | -0.517% (inactive) | 
O=[N+]([O-])c1ccc2c3c(cccc13)CC2 | -4.57% (inactive) | 
C[N+](=O)[O-] | -4.23% (inactive) | 
CC(COc1ccc(Oc2ccccc2)cc1)Oc1ccccn1 (stereo not given) | 5.17% (inactive) | 
COCC(=O)N(c1c(C)cccc1C)N1CCOC1=O | -1.06% (inactive) | 
C(CCOCC1CO1)COCC1CO1 (stereo not given) | 0.11% (inactive) | 
COP(N)(=S)Oc1ccccc1C(=O)OC(C)C (stereo not given) | 10.7% (inactive) | 
ClCC(Cl)(Cl)Cl | 6.8% (inactive) | 
O=NN1CCN(N=O)CC1 | 3.04% (inactive) | 
CN1C[C@@H](NS(=O)(=O)N(C)C)C[C@@H]2c3cccc4c3c(cn4C)C[C@H]21 | 0.557% [at 42.5 µM] (inactive) | 
ClC(Cl)C(Cl)Cl | -11.2% (inactive) | 
C=C(C)CN(CC)c1c([N+](=O)[O-])cc(C(F)(F)F)cc1[N+](=O)[O-] | 2.41% (inactive) | 
CC(=O)C(Cl)Cl | 9.46% (inactive) | 
CCCSC(=O)N(CCC)CCC | 8.67% (inactive) | 
OC(c1ccccc1)(c1ccccc1)C1CCNCC1 | 1.06% [at 42.5 µM] (inactive) | 
CC(=O)CCc1ccc2c(c1)OCO2 | 12% (inactive) | 
CCC(=O)C(CCN(C)C)(c1ccccc1)c1ccccc1 | -2.54% [at 42.5 µM] (inactive) | 
CNNC | -5.44% (inactive) | 
CS(=O)(=O)c1cc(C(F)(F)F)ccc1C(=O)c1cnoc1C1CC1 | 4.13% (inactive) | 

SMILES | activity change, negative = cytotoxicity | Potency
Nc1n[nH]c(N)n1 | 4.71% (inactive) | 
C=CC1CC=CCC1 (stereo not given) | -0.0331% (inactive) | 
O=C1CN=C(c2ccccc2)c2cc([N+](=O)[O-])ccc2N1 | -7.25% [at 42.5 µM] (inactive) | 
COc1ncc(F)c2nc(S(=O)(=O)Nc3c(F)cccc3F)nn12 | -0.884% [at 42.5 µM] (inactive) | 
CC(=O)[C@H]1CC[C@H]2[C@@H]3CC[C@H]4C[C@H](O)CC[C@]4(C)[C@H]3C(=O)C[C@]12C | -3.31% [at 42.5 µM] (inactive) | 
Cc1nnc2n1-c1sc(CCC(=O)N3CCOCC3)cc1C(c1ccccc1Cl)=NC2 | 3.73% [at 42.5 µM] (inactive) | 
CC(CCc1ccccc1)NC(C)C(O)c1ccc(O)cc1 (stereo not given) | -9.07% [at 42.5 µM] (inactive) | 
COC(=O)c1ccccc1S(=O)(=O)NC(=O)Nc1nc(C)cc(C)n1 | -0.85% (inactive) | 
CCOP(=S)(OCC)Oc1ncn(-c2ccccc2)n1 | -1.73% (inactive) | 
CCC/C(=N\OCC)C1=C(O)CC(CC(C)SCC)CC1=O (stereo not given) | -0.907% (inactive) | 
CCCCOP(=O)(O)OCCCC | 7.4% (inactive) | 
COC(=O)C(c1ccccc1)C1CCCCN1 (stereo not given) | -4.36% (inactive) | 
CCCSP(=S)(OCC)Oc1ccc(Cl)cc1Cl (stereo not given) | 2.77% (inactive) | 
CCCCOC(=O)[C@@H](C)Oc1ccc(Oc2ccc(C#N)cc2F)cc1 | 1.08% (inactive) | 
CCOP(=S)(Oc1cnc(C(C)(C)C)nc1)OC(C)C (stereo not given) | -7.29% (inactive) | 
COP(=S)(OC)Oc1ccc(S(N)(=O)=O)cc1 | 11.4% [at 42.5 µM] (inactive) | 
CCOC(=O)N(C)C(=O)CSP(=S)(OCC)OCC | -4.25% (inactive) | 
CC1CN1P(=O)(N1CC1C)N1CC1C (stereo not given) | 0.129% (inactive) | 
O=[N+]([O-])c1ccc(CBr)cc1 | 4.82% (inactive) | 
C[C@H]1CCC[C@H](O)CCCCCc2cc(O)cc(O)c2C(=O)O1 |  | 61.6 µM (active)
